Measured values taken from PubChem BioAssay (NCATS).
Inconclusive results are not listed. The source made the active and inactive calls. Calls follow the shape of the full dose curve.

Assays:
[1] = Primary qHTS for inhibitors of SARS-S pseudo-typed particle cell entry (AID 1479145); also: nearly all actives have a fitted effect of over 45% in size
[2] = Primary qHTS for Huh7 cytotoxicity: counterscreen for inhibitors of MERS-S pseudotyped particle cell entry (AID 1479147)
[3] = Primary qHTS for inhibitors of MERS-S pseudo-typed particle cell entry (AID 1479149); also: nearly all actives have a fitted effect of over 60% in size
[4] = Primary qHTS for Vero E6 cytotoxicity: counterscreen for inhibitors of SARS-S pseudo-typed particle cell entry (AID 1479150)

Measured: Potency

COc1ccc2cc(CCC(C)=O)ccc2c1
inactive: all assays above

CCOc1cc(NC(C)=O)ccc1C(=O)OC
inactive: all assays above

[O-][n+]1cccc(/C(Cl)=N/OC[C@@H](O)CN2CCCCC2)c1
inactive: all assays above

COc1ncnc(NS(=O)(=O)c2ccc(N)cc2)c1OC
inactive: all assays above

CCCCC(CC)COC(=O)c1ccc(N(C)C)cc1 (configuration not stated)
inactive: all assays above

S=c1[nH]c2ccccc2s1
inactive: all assays above

NCCCC(N)(C(=O)O)C(F)F (configuration not stated)
inactive: all assays above

O=C(Nc1cccc(C2=NCCN2)c1)Nc1cccc(C2=NCCN2)c1
inactive: all assays above

CN1[C@@H]2CC[C@H]1CC(OC(=O)C(O)c1ccccc1)C2 (some centres not stated)
inactive: all assays above

NCCS
inactive: all assays above

N#C/C(=C1\SCC(c2ccccc2Cl)S1)n1ccnc1 (configuration not stated)
inactive: all assays above

O=C(O)c1ccccn1
inactive: all assays above

Cc1c(C)c2c(c(C)c1OC(=O)c1cccnc1)CC[C@@](C)(CCC[C@H](C)CCC[C@H](C)CCCC(C)C)O2
inactive: all assays above

c1ccc2[nH]ccc2c1
inactive: all assays above

CC1=NN(c2ccccc2)C(=O)C1
inactive: all assays above

NC(CO)C(=O)NNCc1ccc(O)c(O)c1O (configuration not stated)
inactive: all assays above

CCC(C)(Oc1ccc(C2(c3ccc(OC(C)(CC)C(=O)O)cc3)CCCCC2)cc1)C(=O)O (configuration not stated)
inactive: all assays above

N[C@H]1C(O)O[C@H](CO)[C@@H](O)[C@@H]1O (some centres not stated)
inactive: all assays above

CN1CCN(c2c(F)cc3c(=O)c(C(=O)O)cn4c3c2OCN4C)CC1
inactive: all assays above

CC(=O)N[C@@H](CCC(N)=O)C(=O)O
inactive: all assays above

CNCc1ccc(-c2[nH]c3cc(F)cc4c3c2CCNC4=O)cc1
inactive: all assays above

CCCCCCCCCCCCCC(=O)OC(C)C
inactive: all assays above

COc1c(N2CCNC(C)C2)c(F)cc2c(=O)c(C(=O)O)cn(C3CC3)c12 (configuration not stated)
inactive: all assays above

CC(=O)Nc1ccc(O)cc1
inactive: all assays above

CC(C[N+](C)(C)C)OC(N)=O (configuration not stated)
inactive: all assays above

O=C1NS(=O)(=O)c2ccccc21
inactive: all assays above

O=C(O)CNC(=O)CNC(=O)CNC(=O)CSC(=O)c1ccccc1
inactive: all assays above

COc1ccccc1O
inactive: all assays above

C[C@@H]1CN(c2c(F)c(N)c3c(=O)c(C(=O)O)cn(C4CC4)c3c2F)C[C@H](C)N1
inactive: all assays above

CN(C)CC/C=C1/c2ccccc2COc2ccc(CC(=O)O)cc21
inactive: all assays above

CCN1CCN(c2cc3c(cc2F)c(=O)c(C(=O)O)cn3C2CC2)CC1
inactive: all assays above

O=C(O)CC(O)C(=O)O (configuration not stated)
inactive: all assays above

C/C(=C1\CCOC(=O)S1)N(C=O)Cc1cnc(C)nc1N
inactive: all assays above
